We go through 91 molecules from PubChem BioAssay AID633 (Emory University Molecular Libraries Screening Center, 2007).

Each structure is given as a SMILES string. About 1,100 (1.3%) of roughly 86,000 compounds were called active. This is one part of a sample in which actives are shown more often than they occur. Values without a mark were called inactive.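 Rule for the calls: active = compounds whose percent inhibition of the receptor-coactivator binding signal exceeds about 50% in the single-dose screen (limit read from the data); inactive = the rest.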

The target of the assay is Estrogen receptor beta (Homo sapiens) (UniProt Q92731). The assay can be described thus: blockers of coactivator peptide binding to ERβ – biochemical, TR-FRET, ERβ LBD, SRC-1 peptide, primary screen (AID 633).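 Note: 0% = receptor plus peptide wells without compound and 100% = peptide-only wells.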 Conditions: TR-FRET ER-beta LBD / SRC1-Cy5 peptide binding; at 25.6 µM; active compounds read high; receptor agonist-loaded with 1 µM estradiol. (TR-FRET usually uses a lanthanide donor and a delayed reading to cut background.)
Sequence of Estrogen receptor beta (Homo sapiens) (Q92731 whole entry, looked up, the tested form may be a part): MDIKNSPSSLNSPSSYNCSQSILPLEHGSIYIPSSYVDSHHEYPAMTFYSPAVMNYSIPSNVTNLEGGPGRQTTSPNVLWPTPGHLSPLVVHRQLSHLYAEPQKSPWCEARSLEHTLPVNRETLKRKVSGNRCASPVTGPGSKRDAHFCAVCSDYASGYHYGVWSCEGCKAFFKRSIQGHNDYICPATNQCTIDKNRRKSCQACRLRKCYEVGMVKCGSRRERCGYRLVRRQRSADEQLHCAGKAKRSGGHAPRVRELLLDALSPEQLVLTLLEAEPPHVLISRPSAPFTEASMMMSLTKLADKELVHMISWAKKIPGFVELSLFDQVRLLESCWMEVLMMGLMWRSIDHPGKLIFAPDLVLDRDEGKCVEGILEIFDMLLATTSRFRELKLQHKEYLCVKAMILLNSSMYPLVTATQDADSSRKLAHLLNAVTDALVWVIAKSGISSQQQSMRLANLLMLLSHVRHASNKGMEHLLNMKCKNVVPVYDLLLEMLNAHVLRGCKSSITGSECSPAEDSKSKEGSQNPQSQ
In general, inhibition refers to the drop in the measured response relative to a control, in per cent. In the case of `CCOc1cccc(NC(=O)Cn2nc(-c3ccc4c(c3)OCCO4)ccc2=O)c1`, the inhibition is 0.68%.

For the molecule `COCCCn1c(Cc2csc(Nc3cccc(Cl)c3)n2)nnc1SCC(=O)OC1CCCCC1`, the inhibition was 77.5% (active).

In the case of `CC(C)C1N=C2c3ccccc3N=C(SCC(=O)c3ccc(O)c(O)c3)N2C1=O` (stereo unspecified), the inhibition was 52.4% [fluorescence artefact?] (active).

For the molecule `Cc1c(Br)cc(C(=O)N2CCCCCC2)c(C)c1C`, the inhibition was -18.4%.

Take `CCCCNC(=O)C1(c2ccc(OC)cc2)CCOCC1`: the inhibition was 39.7%.

`O=C(CCCn1c(SCC(=O)c2ccccc2)nc2ccccc2c1=O)NCC1CCCO1` (stereo unspecified): the inhibition was -2.4%.

`COC(=O)c1cc(NC(=O)C2C3C=CC(C3)C2C(=O)O)cc(C(=O)OC)c1` (stereo unspecified): the inhibition was -3.6%.

With `CCOC(=O)c1sc(NC(=O)c2ccncc2)nc1C`, the inhibition is -4.81%.

Regarding `COc1cc(OC)c(-n2c(C)cc(C=O)c2C)cc1Cl`, the inhibition was 4.25%.

As for `CC(C)CCSc1ncnc2c1oc1nc3c(cc12)COC(C)(C)C3`, the inhibition is 54.5% [fluorescence artefact?] (active).

For `Oc1ccc(-c2csc(Nc3cccnc3)n2)cc1`, the inhibition is 2.46%.

Take `COc1ccc(CCNS(=O)(=O)c2ccc(Cl)s2)cc1OC`: the inhibition is -8.93%.

On to `O=C(NCc1ccco1)c1cnn2c(C(F)(F)F)cc(-c3ccco3)nc12`, for which the inhibition is 5.47%.

On to `COc1ccc(N2C(=O)C3CCCN3C2c2cccs2)cc1` (stereo unspecified), for which the inhibition is -13.6%.

As for `COc1ccccc1/C=C/C1=NC(=C\N(C)C)/C(=O)O1`, the inhibition was 1.45%.

With `CCCCOc1ccc(C(=O)NCc2ccncc2)cc1`, the inhibition was 0.29%.

For `O=C(CSC1=Nc2ccccc2C2=NC(CC(=O)NCc3ccco3)C(=O)N12)NCc1ccco1` (stereo unspecified), the inhibition was 16.1%.

On to `Cc1cc(C)c(OCC(=O)N/N=C/c2ccco2)c(C)c1`, for which the inhibition was -10.7%.

For `O=C(CN1CCCCCC1)N1c2ccccc2Sc2ccc(C(F)(F)F)cc21`, the inhibition is -7.5%.

Take `c1ccc2c(-c3nn4nnnc4c4ccccc34)cccc2c1`: the inhibition is -6.58%.

As to `O=C(NCC(=O)N(Cc1cccs1)C(C(=O)NC1CCCCC1)c1ccco1)c1cccs1` (stereo unspecified), the inhibition is 6.36%.

`CC(Oc1ccc(Cl)cc1)c1ccnn1S(C)(=O)=O` (stereo unspecified): the inhibition was -3%.

With `O=C(NCCOc1ccccc1)c1ccccc1`, the inhibition is 7.95%.

In the case of `Cc1cc(NC(=O)CSc2nc(C(C)C)nc3sc4c(c23)CCC(C)C4)no1` (stereo unspecified), the inhibition was -5.67%.

For the molecule `COC(=O)c1ccc(NC(=O)CSc2nnc(-c3ccncc3)n2C)cc1`, the inhibition is -13.7%.

In the case of `Cn1nnnc1SCC(=O)Nc1ccccc1C(=O)NC1CC1`, the inhibition was -5.32%.

For the molecule `CCCCNC(=O)c1c[nH]c2ccc(S(=O)(=O)Nc3ccc(OCC)cc3)cc2c1=O`, the inhibition was 29.9%.

With `COC(=O)c1cnn2c(C(F)(F)F)cc(-c3ccco3)nc12`, the inhibition is 58.5% (active).

For the molecule `N#Cc1c(NC(=O)CSc2nc3ccccc3c(=O)n2Cc2ccco2)sc2c1CCCC2`, the inhibition was 50.4% [fluorescence artefact?] (active).

Regarding `CC(CO)N1CCS(=O)(=O)CC1` (stereo unspecified), the inhibition is -15%.

Regarding `CCN1CCc2c(C#N)c(NCc3ccccc3)nc(NCCO)c2C1`, the inhibition was -0.53%.

Regarding `COC(=O)c1[nH]c2ccccc2c1NC(=O)CN1CCCc2ccccc21`, the inhibition is 58.4% [fluorescence artefact?] (active).

On to `Cc1ccc(OCC(=O)Nc2ccc(-c3nnc(-c4ccco4)o3)cc2)cc1`, for which the inhibition is 63.5% [fluorescence artefact?] (active).

Take `COC(=O)c1cccc(NC(=O)CSc2nc(C)cc(=O)[nH]2)c1`: the inhibition is 50.1% [fluorescence artefact?] (active).

In the case of `O=C(CSc1nnnn1-c1ccccc1)NCc1ccco1`, the inhibition is 17.8%.

As to `CC(C)C(=O)NC(NC(=S)NC1CCS(=O)(=O)C1)C(Cl)(Cl)Cl` (stereo unspecified), the inhibition is 14.7%.

Take `N#CC1=C(N)Oc2c(sc3ccccc23)C1c1ccco1` (stereo unspecified): the inhibition is 51.7% [fluorescence artefact?] (active).

Take `CC(Sc1nc2ccccc2c(=O)n1Cc1ccco1)C(=O)c1ccccc1` (stereo unspecified): the inhibition was -2.69%.

Take `CC(c1ccco1)N(C(=O)Nc1ccccc1)C1CCCCC1` (stereo unspecified): the inhibition is 0.39%.

Turning to `O=C(NCc1cccnc1)Nc1ccccc1F`, the inhibition was -19.3%.

For `CCCn1c(=O)c2ccccc2n2c(SCC(=O)/C(C#N)=C(\C)N)nnc12`, the inhibition was 50.4% [fluorescence artefact?] (active).

Turning to `COc1ccc(NC(=O)CSc2nc(NS(=O)(=O)c3ccc(C)cc3)cc(=O)[nH]2)cc1`, the inhibition was -6.84%.

As to `COc1cc(S(=O)(=O)N(Cc2cccs2)C2CC2)ccc1-n1cnnn1`, the inhibition was -25.2%.

In the case of `CC(C)(O)C(=O)NN(C(=O)c1ccccc1)c1cccc(Br)c1`, the inhibition is -3.36%.

Consider `CC(=O)NC1(c2cccc(F)c2)CCN(CC(=O)NC(C)C)CC1`, for which the inhibition is -7.62%.

Turning to `CCOC(=O)c1[nH]c2ccc(OC)cc2c1NC(=O)CCN1CCN(Cc2ccccc2)CC1`, the inhibition is 5.39%.

As for `C=C(C)Cn1c(SCC(=O)NCc2ccco2)nc2sc3c(c2c1=O)CCC3`, the inhibition is 9.18%.

Regarding `O=C1CSC2=NCN(c3ccccc3)CN12`, the inhibition is -6.24%.

In the case of `C=CCn1c(SCC(=O)/C(C#N)=C(\C)N)nc2sc(C)c(C)c2c1=O`, the inhibition was 16.2%.

Take `C=CCn1c(SCCOc2ccc(OC)cc2)nnc1C(NC(=O)c1ccc(OC)cc1)C(C)C` (stereo unspecified): the inhibition was 6.7%.

As to `COc1cccc(NS(=O)(=O)c2ccc3[nH]cc(C(=O)NCCCOC(C)C)c(=O)c3c2)c1`, the inhibition is 19.5%.

Consider `O=C(CN1C(=O)CC(c2ccccc2)=Nc2ccccc21)NC1CCCCC1`, for which the inhibition is -6.21%.

`COc1ccc(CC(=O)Nc2ccc(-c3nnc(-c4ccc(C)cc4)o3)cc2)cc1`: the inhibition was 15.6%.

In the case of `O=C(NCc1ccccn1)c1cc2ccccc2oc1=O`, the inhibition is -2.55%.

Consider `C=CCNC(=O)CSc1nc2sc(C)c(C)c2c(=O)[nH]1`, for which the inhibition was 6.38%.

For the molecule `CC(C)n1c(-c2cccs2)nc2ccccc21`, the inhibition is -10.4%.

Regarding `c1ccc2[nH]c(NCCN3CCOCC3)nc2c1`, the inhibition is -3.02%.

For the molecule `CCN1CCN(C(c2cccnc2)c2cc(Cl)c3cccnc3c2O)CC1` (stereo unspecified), the inhibition was 72.4% [fluorescence artefact?] (active).

Take `CCOC(=O)CSc1nc2sc3c(c2c(=O)[nH]1)CC(C)(C)OC3`: the inhibition is -8.89%.

Consider `O=c1onc(-c2cccs2)n1Cc1ccccc1`, for which the inhibition is -0.76%.

Regarding `CCSc1ccccc1C(=O)NCc1ccc(OC)cc1`, the inhibition was 15.2%.

Regarding `CCCc1ccc(-c2csc(NC(=O)Cc3cccs3)n2)cc1`, the inhibition is 11.4%.

Regarding `O=C(Cn1c(-c2cscn2)nc2ccccc21)Nc1ccc(Cl)cc1`, the inhibition was 18.5%.

In the case of `O=C(c1cccnc1NCc1ccccc1)N1CCOCC1`, the inhibition was 2.12%.

In the case of `COC(=O)c1c(NC(=O)CSc2nncs2)sc2c1CCCCC2`, the inhibition was 10.9%.

For `Cc1ccc(Cn2c(C)nc3c(c2=O)c2nc4ccccc4nc2n3Cc2ccco2)cc1`, the inhibition is 36%.

With `COc1cc(OC)c(C(=O)NC2CCCCCC2)cc1OC`, the inhibition is -3.66%.

As for `Cc1ccc(S(=O)(=O)NCc2cn3ccsc3n2)c(C)c1`, the inhibition is 0.6%.

For `COc1cccc(-c2nn(C)c3sc(C(=O)N4CCN(c5ccccc5)CC4)cc23)c1`, the inhibition was 10.8%.

As for `COc1ccc2[nH]cc(/C=C(/C#N)S(=O)(=O)c3ccccc3)c2c1`, the inhibition is 54.7% [fluorescence artefact?] (active).

In the case of `COc1cc(C2CC(=O)c3cnc(NC(C)=O)nc3C2)cc(OC)c1OC` (stereo unspecified), the inhibition was -3.76%.

On to `Oc1c(Cl)cc(Cl)c(Cl)c1Cc1c(O)c(Cl)cc(Cl)c1Cl`, for which the inhibition was 94.6% [fluorescence artefact?] (active).

`COC(=O)c1cc2nc(-c3ccccc3)cc(C(F)(F)F)n2n1`: the inhibition was -1.27%.

Take `Cc1nnc(SC(C)C(=O)Nc2ccc(S(=O)(=O)NC3CCCCC3)cc2)s1` (stereo unspecified): the inhibition was 17.8%.

Regarding `COc1ccc2[nH]c3ccc(OC)cc3c2c1`, the inhibition was 1.96%.

In the case of `CCC(C(=O)NCc1ccc(OC)cc1)n1nc(C)n2c(cc3occc32)c1=O` (stereo unspecified), the inhibition was -7.78%.

For `O=C(CN1CCSCC1)N/N=C/c1ccc(F)cc1F`, the inhibition was 12.6%.

`O=C(Oc1ccccc1C(=S)N1CCCCC1)c1cc([N+](=O)[O-])cc([N+](=O)[O-])c1`: the inhibition was -10.5%.

Regarding `CCCn1c(C(Cc2ccccc2)NC(=O)COC)nc2ccccc21` (stereo unspecified), the inhibition was 46.8%.

Take `CCC(C)NC(=O)CSC1=Nc2ccccc2C2=NC(CCC(=O)NCc3ccco3)C(=O)N12` (stereo unspecified): the inhibition is -5.03%.

For `CCOCN(C(=O)Cn1c(C(C)O)nc2ccccc21)c1c(C)cccc1CC` (stereo unspecified), the inhibition is -15.2%.

For `CS(=O)(=O)N(CC(=O)NCc1ccco1)c1ccc2c(c1)OCO2`, the inhibition was 44.3%.

For `O=c1c2ccccc2nnn1CSc1nnnn1-c1ccccc1`, the inhibition was -2.64%.

For `Cc1coc2c(O)cc3c(c12)OC1(N2CCCCC2)C(=O)NCCCC31` (stereo unspecified), the inhibition was 60.9% [fluorescence artefact?] (active).

With `O=C(COc1ccccc1)Nc1nonc1NC(=O)COc1ccccc1`, the inhibition is 4.67%.

In the case of `C=CCn1c(=O)c2ccccc2n2c(SCC(=O)N3CCCc4ccccc43)nnc12`, the inhibition is -1.59%.

As for `CCN(CC)S(=O)(=O)c1ccc2[nH]cc(C(=O)NCCc3ccccc3)c(=O)c2c1`, the inhibition is 51.1% [fluorescence artefact?] (active).

For the molecule `CCN(CC)CC(=O)c1c[nH]c2ccc(OC)cc12`, the inhibition is -8.33%.

For `Cc1cc(S(=O)(=O)NC2CCCCC2)ccc1OCC(=O)NCc1cccnc1`, the inhibition is -4.71%.

Turning to `COc1cc(OC)c(C(=O)Nc2ccc(N(C)C)cc2)cc1OC`, the inhibition is 97.4% [fluorescence artefact?] (active).

On to `O=C(COC(=O)CCC(=O)c1cccs1)NCc1ccco1`, for which the inhibition is 51.1% [fluorescence artefact?] (active).
